Experimental data reported in PubChem BioAssay (Tox21).
Results filed as inconclusive are left out. Active and inactive are the calls of the source. Unless noted, calls follow the shape of the dose curve; as a rule, active = well fitted curve in the direction sought with a large enough effect in the repeat runs; inconclusive = weak or mixed curves; inactive = no such curve, though single readings can be large; an effect the other way counts as inactive or inconclusive.

Key:
[1] = biological target: Estrogen receptor beta (Homo sapiens) (UniProt Q92731); assay: qHTS assay to identify small molecule antagonists of the estrogen receptor beta (ER-beta) signaling pathway (AID 1259378; active = well fitted inhibition curve with a large enough effect in the signal ratio in the repeat runs, not every such curve was filed as active; the % refers to the signal ratio)
How it was run: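 ER-beta-UAS-bla HEK293T (GripTite) cells in 2% charcoal-stripped FBS medium were preincubated 6 hr at 37C, dosed with compound, then stimulated with 1 nM E2 (final) for 16 hr; beta-lactamase reporter read by B/G FRET fluorescence after 2 hr substrate loading.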

[2] = qHTS assay to identify small molecule agonists of the androgen receptor (AR) signaling pathway in the presence of an antagonist - cell viability counter screen (AID 1259379);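 also: MDA-kb2 human breast cancer cells carrying an MMTV luciferase reporter; series mostly up to about 92 µM; nearly all actives have a fitted effect of over 25% in size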
How it was run: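 Each compound was tested at 15 concentrations on MDA-kb2 cells in the presence of 3.0uM nilutamide. Viability was measured by CellTiter-Fluor fluorescence after a 16 hr incubation at 37C in a CO2-free atmosphere.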

[3] = qHTS assay to identify small molecule agonists of the estrogen receptor beta (ER-beta) signaling pathway - cell viability counter screen (AID 1259380); also: nearly all actives have a fitted effect of over 30% in size
How it was run: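 Compounds dissolved in DMSO were pin-transferred onto ER-beta-UAS-bla HEK293T cells that had settled 6 hr, and exposure ran 16 hr at 37C. Following the reporter read, CellTiter-Glo luminescence after 30 min at room temperature indicated cytotoxicity.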

[4] = qHTS assay to identify small molecule antagonists of the estrogen receptor beta (ER-beta) signaling pathway - cell viability counter screen (AID 1259382); also: series mostly up to about 92 µM; nearly all actives have a fitted effect of over 55% in size
How it was run: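 CellTiter-Glo ATP luminescence measured after the LiveBLAzer read in the same wells; ER-beta-UAS-bla HEK293T cells, 16 hr compound treatment with 1nM 17-beta-estradiol agonist at 37C, 5% CO2.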

[5] = qHTS assay to identify small molecule agonists or antagonists of the thyroid stimulating hormone receptor (TSHR) signaling pathway - wild type cell line counter screen (AID 1259384; calls by dose curve)
How it was run: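 Wild-type HEK293 cells were plated 18 h at 37 C/5% CO2, pin-dosed with compound plus Ro20-1724 medium, held 30 min at room temperature, then given cAMP-d2 and anti-cAMP-cryptate; fluorescence was read after 1 h. Fifteen concentrations, triplicate.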

[6] = biological target: Thyrotropin receptor (Homo sapiens) (UniProt P16473); assay: qHTS assay to identify small molecule antagonists of the thyroid stimulating hormone receptor (TSHR) signaling pathway (AID 1259385; calls by dose curve; also: nearly all actives have a fitted effect of over 20% in size)
How it was run: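 TSHR-HEK293 cells were plated and held 18 h at 37C/5% CO2, then given compound plus Ro20-1724 and stimulated with TSH at 1.5 ng/mL final. After 30 min at room temperature, cAMP was detected with cAMP-d2/anti-cAMP-cryptate (1 h) by fluorescence.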

[7] = qHTS assay to identify small molecule agonists of the estrogen receptor alpha (ER-alpha) signaling pathway in the presence of an antagonist - cell viability counter screen (AID 1259386);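 also: series mostly up to about 92 µM; cells exposed to compounds for 22 h at 37 °C before the viability read; nearly all actives have a fitted effect of over 30% in size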
How it was run: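 Using estrogen-depleted VM7Luc4E2 cells, the 15-concentration compound series was applied together with 10.0nM ICI-182,780 and incubated 22hr at 37C/5% CO2. Cell viability was then scored by CellTiter-Fluor.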

[8] = biological target: Progesterone receptor (Homo sapiens) (UniProt P06401); assay: qHTS assay to identify small molecule agonists of the progesterone receptor (PR) signaling pathway (AID 1346784; calls by dose curve; also: nearly all actives have a fitted effect of over 30% in size)
How it was run: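 Seed PR-UAS-bla HEK 293T cells (2% charcoal-stripped FBS), incubate 6 hr at 37C; add compounds in DMSO, 16 hr at 37C; add LiveBLAzer B/G substrate, 2 hr RT; read fluorescence intensity.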

[9] = biological target: Progesterone receptor (Homo sapiens) (UniProt P06401); assay: qHTS assay to identify small molecule antagonists of the progesterone receptor (PR) signaling pathway (AID 1346795; active = well fitted inhibition curve with a large enough effect in the signal ratio in the repeat runs, not every such curve was filed as active; the % refers to the signal ratio)
How it was run: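 Screening used a GripTite HEK293T line with PR-responsive UAS-beta-lactamase. Cells were challenged with compound in the presence of 1 nM R5020 final for 16 hr at 37C; B/G FRET substrate, 2 hr room temperature, fluorescence.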

[10] = qHTS assay to identify small molecule antagonists of the progesterone receptor (PR) signaling pathway - cell viability counter screen (AID 1346798); also: series mostly up to about 92 µM; nearly all actives have a fitted effect of over 50% in size
How it was run: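 Measures cytotoxicity in parallel with the PR antagonist reporter read: HEK293T PR-UAS-bla cells get compound and R5020 for 16 hr, and remaining viable cells are quantified by CellTiter-Glo luminescence.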

[11] = qHTS assay to identify small molecule agonists of the progesterone receptor (PR) signaling pathway - cell viability counter screen (AID 1346799; calls by dose curve; also: nearly all actives have a fitted effect of over 45% in size)
How it was run: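 Using the same plates as the PR reporter screen, HEK293T PR-UAS-bla cells received compounds for 16 hr at 37C and were then lysed with CellTiter-Glo; luminescence was read 30 min later at room temperature.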

[12] = qHTS assay to identify small molecule antagonists of the TGF-beta/Smad signaling pathway - cell viability counter screen (AID 1346824); also: nearly all actives have a fitted effect of over 50% in size
How it was run: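 SBE-bla HEK 293T cells were plated overnight at 37 C, then given compounds in DMSO plus TGF-beta1 (added as 0.25 ng/mL solution) for 5 hr. After the bla read, CellTiter-Glo was added to the same wells and luminescence read after 30 min at room temperature.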

[13] = qHTS assay to identify small molecule agonists of the TGF-beta/Smad signaling pathway - cell viability counter screen (AID 1346829); also: top concentration of the series differs between compounds; nearly all actives have a fitted effect of over 45% in size
How it was run: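 Same-well cytotoxicity: CellTiter-Glo added after the 2 hr room-temperature beta-lactamase substrate step, luminescence measured 30 min later; cells had 5 hr of compound at 37 C.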

[14] = qHTS assay to identify small molecule agonists of the TGF-beta/Smad signaling pathway (AID 1346859; active = well fitted activation curve with a large enough effect in the signal ratio in the repeat runs, not every such curve was filed as active; the % refers to the signal ratio; also: series mostly up to about 77 µM)
How it was run: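 Beta-lactamase reporter activity downstream of Smad binding elements was measured in stably transfected HEK 293T cells; compounds were incubated for 5 hr, substrate for 2 hr at room temperature.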

[15] = Human pregnane X receptor (PXR) small molecule agonists, qHTS cell viability counter screen (AID 1346977); also: nearly all actives have a fitted effect of over 50% in size
How it was run: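 After a 5hr pre-incubation, PXR-Luc HepG2 cells received compounds plus positive control in DMSO and were kept 24hr at 37C. Cell viability was quantified by fluorescence from CellTiter-Fluor added for the final hour.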

[16] = Caspase-3/7 induction in HepG2 cells by small molecules, qHTS assay (AID 1346978); also: nearly all actives have a fitted effect of over 15% in size
How it was run: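 Wild-type HepG2 cells (2,000/well) were settled 5 h at 37 C, 5% CO2, then exposed to compounds in DMSO for 17 h. Caspase-3/7 activity was read by luminescence 30 min after adding Caspase-Glo 3/7 reagent at room temperature.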

[17] = biological target: Estrogen receptor (Homo sapiens) (UniProt P03372); assay: qHTS assay to identify small molecule agonists of the estrogen receptor alpha (ER-alpha) signaling pathway in the presence of an antagonist (AID 1259383; calls by dose curve; also: top concentration of the series differs between compounds; nearly all actives have a fitted effect of over 15% in size)
How it was run: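 Luminescent ERE-luciferase reporter, VM7Luc4E2 cells (endogenous ER-alpha); 10.0nM ICI-182,780 final; 15-point compound titration; 22hr at 37C; ONE-Glo, 30min RT.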

[18] = biological target: Thyrotropin-releasing hormone receptor (Homo sapiens) (UniProt P34981); assay: qHTS assay to identify small molecule agonists of the thyrotropin-releasing hormone receptor (TRHR) signaling pathway (AID 1346891; calls by dose curve;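 also: HEK293 cells expressing TRHR with calcium dye readout; series mostly up to about 58 µM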)
How it was run: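 Overnight-plated (18 h, 37 °C, 5% CO2) TRHR-Hek293 cells; 2 h calcium dye at 37 °C; compound in DMSO; 3-min kinetic fluorescence read.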

[19] = biological target: Thyrotropin-releasing hormone receptor (Homo sapiens) (UniProt P34981); assay: qHTS assay to identify small molecule antagonists of the thyrotropin-releasing hormone receptor (TRHR) signaling pathway (AID 1346877; active = well fitted inhibition curve with a large enough effect in the repeat runs, not every such curve was filed as active; also: series mostly up to about 51 µM)
How it was run: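 Calcium signal in dye-loaded TRHR/HEK293 cells; compounds added 5 min before TRH (1 nM final); fluorescence monitored 3 min at 1 s steps.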
% is scaled to controls: 0 for no effect and ±100 for the full control effect.

Estrogen receptor (Homo sapiens), sequence (P03372 whole entry, looked up): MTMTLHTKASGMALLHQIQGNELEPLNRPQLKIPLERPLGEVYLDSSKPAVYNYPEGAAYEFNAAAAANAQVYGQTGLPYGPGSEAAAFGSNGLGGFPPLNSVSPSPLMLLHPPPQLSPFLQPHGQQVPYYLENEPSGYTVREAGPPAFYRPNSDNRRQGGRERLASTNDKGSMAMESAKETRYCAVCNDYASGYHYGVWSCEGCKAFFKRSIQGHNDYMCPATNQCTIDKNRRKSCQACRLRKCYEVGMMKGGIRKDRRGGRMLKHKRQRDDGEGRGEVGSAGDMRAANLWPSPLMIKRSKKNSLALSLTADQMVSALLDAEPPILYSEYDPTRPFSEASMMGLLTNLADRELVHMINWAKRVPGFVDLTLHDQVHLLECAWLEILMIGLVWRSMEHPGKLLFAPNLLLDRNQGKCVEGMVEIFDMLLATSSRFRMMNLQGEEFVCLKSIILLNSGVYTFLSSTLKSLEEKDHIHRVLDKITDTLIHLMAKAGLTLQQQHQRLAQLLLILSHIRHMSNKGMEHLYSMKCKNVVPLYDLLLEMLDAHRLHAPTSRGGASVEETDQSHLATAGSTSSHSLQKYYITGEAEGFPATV
Thyrotropin-releasing hormone receptor (Homo sapiens), sequence (P34981 whole entry, looked up): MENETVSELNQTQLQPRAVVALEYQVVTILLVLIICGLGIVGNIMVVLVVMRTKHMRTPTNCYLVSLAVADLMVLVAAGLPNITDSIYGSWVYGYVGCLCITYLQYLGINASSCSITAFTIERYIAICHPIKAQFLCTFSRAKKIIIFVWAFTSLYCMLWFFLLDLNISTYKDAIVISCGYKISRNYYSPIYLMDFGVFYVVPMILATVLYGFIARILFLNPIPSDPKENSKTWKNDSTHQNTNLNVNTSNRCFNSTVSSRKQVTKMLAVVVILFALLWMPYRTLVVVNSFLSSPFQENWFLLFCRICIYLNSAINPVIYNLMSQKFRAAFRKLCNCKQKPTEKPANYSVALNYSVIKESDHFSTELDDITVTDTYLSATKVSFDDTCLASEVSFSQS
Estrogen receptor beta (Homo sapiens), sequence (Q92731 whole entry, looked up): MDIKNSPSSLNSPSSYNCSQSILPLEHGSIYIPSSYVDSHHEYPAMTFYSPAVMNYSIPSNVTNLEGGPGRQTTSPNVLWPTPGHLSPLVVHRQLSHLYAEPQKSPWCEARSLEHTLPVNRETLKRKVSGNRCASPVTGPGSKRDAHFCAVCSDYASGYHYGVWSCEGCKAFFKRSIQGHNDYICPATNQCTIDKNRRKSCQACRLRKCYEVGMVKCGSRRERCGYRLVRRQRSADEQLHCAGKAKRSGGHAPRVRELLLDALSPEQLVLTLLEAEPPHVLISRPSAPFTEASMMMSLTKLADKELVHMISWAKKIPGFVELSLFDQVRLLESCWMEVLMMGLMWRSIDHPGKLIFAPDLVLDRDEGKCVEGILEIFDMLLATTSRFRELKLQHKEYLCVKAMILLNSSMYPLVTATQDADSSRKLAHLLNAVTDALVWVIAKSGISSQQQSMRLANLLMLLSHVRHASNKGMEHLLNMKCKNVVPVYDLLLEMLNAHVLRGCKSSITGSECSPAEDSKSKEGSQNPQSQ
Thyrotropin receptor (Homo sapiens), sequence (P16473 whole entry, looked up): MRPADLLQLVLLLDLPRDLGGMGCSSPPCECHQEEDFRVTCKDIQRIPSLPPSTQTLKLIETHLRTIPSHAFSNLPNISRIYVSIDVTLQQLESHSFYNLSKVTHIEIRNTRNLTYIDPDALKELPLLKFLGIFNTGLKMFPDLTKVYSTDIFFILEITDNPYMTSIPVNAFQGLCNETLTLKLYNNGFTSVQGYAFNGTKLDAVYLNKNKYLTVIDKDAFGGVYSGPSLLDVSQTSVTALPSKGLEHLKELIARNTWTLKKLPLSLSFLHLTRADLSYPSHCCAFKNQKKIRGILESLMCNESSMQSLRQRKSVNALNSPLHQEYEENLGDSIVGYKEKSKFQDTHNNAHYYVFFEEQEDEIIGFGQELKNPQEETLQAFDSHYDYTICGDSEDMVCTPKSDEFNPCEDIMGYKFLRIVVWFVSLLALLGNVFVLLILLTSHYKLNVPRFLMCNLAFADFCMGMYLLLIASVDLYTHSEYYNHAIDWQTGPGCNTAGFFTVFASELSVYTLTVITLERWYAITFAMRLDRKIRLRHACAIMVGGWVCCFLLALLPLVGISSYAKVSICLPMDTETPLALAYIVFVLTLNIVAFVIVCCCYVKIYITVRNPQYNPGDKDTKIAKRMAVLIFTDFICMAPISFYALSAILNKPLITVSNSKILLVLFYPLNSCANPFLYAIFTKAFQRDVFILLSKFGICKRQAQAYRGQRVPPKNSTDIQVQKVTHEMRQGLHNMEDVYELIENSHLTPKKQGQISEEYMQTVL
Progesterone receptor (Homo sapiens), sequence (P06401 whole entry, looked up): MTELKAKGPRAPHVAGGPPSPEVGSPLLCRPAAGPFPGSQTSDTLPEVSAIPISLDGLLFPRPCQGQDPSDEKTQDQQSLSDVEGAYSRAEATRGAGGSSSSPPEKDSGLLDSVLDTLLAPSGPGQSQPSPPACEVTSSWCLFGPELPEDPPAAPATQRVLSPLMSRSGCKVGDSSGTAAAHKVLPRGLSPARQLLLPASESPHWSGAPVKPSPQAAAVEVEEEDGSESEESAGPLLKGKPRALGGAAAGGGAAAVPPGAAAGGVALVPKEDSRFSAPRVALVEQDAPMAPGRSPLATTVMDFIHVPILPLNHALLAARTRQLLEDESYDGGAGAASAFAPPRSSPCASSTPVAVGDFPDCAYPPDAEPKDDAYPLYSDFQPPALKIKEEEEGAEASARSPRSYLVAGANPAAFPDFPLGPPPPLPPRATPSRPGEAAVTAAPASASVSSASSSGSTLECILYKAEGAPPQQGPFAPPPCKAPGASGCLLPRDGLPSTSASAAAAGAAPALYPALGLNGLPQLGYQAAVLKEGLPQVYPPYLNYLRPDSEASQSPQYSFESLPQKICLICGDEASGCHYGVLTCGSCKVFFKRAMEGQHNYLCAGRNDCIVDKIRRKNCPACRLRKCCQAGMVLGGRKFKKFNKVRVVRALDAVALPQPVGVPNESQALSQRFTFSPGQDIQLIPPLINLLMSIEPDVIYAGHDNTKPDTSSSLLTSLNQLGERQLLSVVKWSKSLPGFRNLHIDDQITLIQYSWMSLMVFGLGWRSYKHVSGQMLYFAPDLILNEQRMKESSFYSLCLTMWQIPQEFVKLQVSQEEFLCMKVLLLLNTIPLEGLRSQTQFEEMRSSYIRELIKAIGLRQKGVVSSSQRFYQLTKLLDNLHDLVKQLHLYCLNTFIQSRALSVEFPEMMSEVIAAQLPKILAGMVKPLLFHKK

CC1=CCC(=O)O1
inactive: Potency [1] | Potency [2] | Potency [3] | Potency [4] | outcome [5] | Potency [6] | Potency [7] | outcome [8] | Potency [9] | Potency [10] | Potency [11] | Potency [12] | Potency [13] | Potency [14] | Potency [15] | Potency [16]

C#CC(O)CCC (stereo not given)
inactive: Potency [1] | Potency [2] | Potency [3] | Potency [4] | Potency [17] | outcome [5] | Potency [6] | Potency [7] | outcome [8] | Potency [9] | Potency [10] | Potency [11] | Potency [12] | Potency [13] | Potency [14] | Potency [18] | Potency [16]

CCCCOC(=O)C(C)CC (stereo not given)
inactive: Potency [1] | Potency [2] | Potency [3] | Potency [4] | Potency [17] | outcome [5] | Potency [6] | outcome [8] | Potency [11] | Potency [12] | Potency [13] | Potency [14] | Potency [19] | Potency [15] | Potency [16]

O=C1OC(=O)c2ccc3c4c(ccc1c24)C(=O)OC3=O
inactive: Potency [1] | Potency [2] | Potency [3] | Potency [4] | outcome [5] | Potency [6] | Potency [7] | outcome [8] | Potency [9] | Potency [10] | Potency [11] | Potency [12] | Potency [13] | Potency [14] | Potency [19] | Potency [18] | Potency [15] | Potency [16]

C[Si](C)(C)Cl
inactive: Potency [1] | Potency [2] | Potency [3] | Potency [4] | Potency [17] | outcome [5] | Potency [6] | outcome [8] | Potency [10] | Potency [11] | Potency [12] | Potency [13] | Potency [14] | Potency [15] | Potency [16]

C=C/C=C/C=C/CCCCC
inactive: activity, negative = inhibition [1] -14.6% [at 19 µM] | activity change, negative = cytotoxicity [2] 1.29% [at 19 µM] | activity change, negative = cytotoxicity [3] -7.99% [at 19 µM] | activity change, negative = cytotoxicity [4] 0.024% [at 19 µM] | activation [17] -1.21% [at 19 µM] | cAMP activity change [5] 0.413% [at 18.9 µM] | activity change, negative = inhibition [6] 1.23% [at 19 µM] | activity change, negative = cytotoxicity [7] -2.67% [at 19 µM] | activation [8] -1.1% [at 19 µM] | activity change, negative = cytotoxicity [10] 13.8% [at 18.9 µM] | activity change, negative = cytotoxicity [11] -2.82% [at 19 µM] | viability change, negative = cytotoxic [12] -6.86% [at 15.8 µM] | activity change, negative = cytotoxicity [13] -1.35% [at 15.8 µM] | activation [14] -2.28% [at 15.8 µM] | activity change, negative = cytotoxicity [15] 3.3% [at 19 µM] | caspase activation [16] -0.0295% [at 19 µM]

CC1CCCCC1
inactive: Potency [1] | Potency [2] | Potency [3] | Potency [4] | outcome [5] | Potency [7] | outcome [8] | Potency [9] | Potency [10] | Potency [11] | Potency [12] | Potency [13] | Potency [14] | Potency [16]

CCOB(OCC)OCC
inactive: Potency [1] | Potency [2] | Potency [3] | Potency [4] | outcome [5] | Potency [6] | outcome [8] | Potency [9] | Potency [10] | Potency [12] | Potency [13] | Potency [14] | Potency [15] | Potency [16]
